Measured values reported in PubChem BioAssay (EPA / NIEHS).
Activity calls are given as the source filed them. The calls were made as follows: active = hit-call score of the fitted dose curve at least 0.9, where 1 is the maximum; inactive = score below 0.9.

Legend:
[1] = ATG_GLI_CIS: Attagene CIS-FACTORIAL HepG2 Assay for human Zinc Finger Protein GLI1 (AID 2282945); details: HepG2, Attagene cis-factorial reporter mRNA, GLI element; actives raise or lower the signal
Summary of the method: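 Transiently transfected HepG2 cells report endogenous transcription factor activity via cis-element-driven reporter units. After 24 h compound exposure, reporter mRNA was measured by RT-PCR with capillary electrophoresis; bidirectional fitting against DMSO baseline.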

[2] = ATG_GRE_CIS: Attagene CIS-FACTORIAL HepG2 Assay for human Glucocorticoid Response Elements (GRE) (AID 2282947); details: HepG2 GRE cis-reporter, Attagene multiplex mRNA; actives raise or lower the signal
Summary of the method: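 Transiently transfected HepG2 cells carrying GRE cis-reporter units (endogenous TF activity) dosed 24 h; reporter mRNA quantified by RT-PCR, 6-FAM labelling, HpaI digestion and capillary electrophoresis. Bidirectional fit versus DMSO baseline.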

[3] = ATG_ISRE_CIS: Attagene CIS-FACTORIAL HepG2 Assay for human Interferon Regulatory Factor 1 (IRF1) binding to an Interferon-Stimulated Response Element (ISRE) (AID 2282948); details: HepG2 ISRE cis-reporter (Attagene), mRNA transcription readout; actives raise or lower the signal
Summary of the method: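 Transiently transfected HepG2 cells carrying cis-element reporter units, dosed 24 hours. Reporter mRNA quantified by RT-PCR, fluorescent primer extension, HpaI digestion and capillary electrophoresis. Bidirectional fitting relative to DMSO.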

[4] = ATG_M_32_CIS: Attagene CIS-FACTORIAL HepG2 Assay for M32 Transcription Factor (Internal Marker) (AID 2282949); details: HepG2 Attagene cis-factorial M32 reporter, mRNA; actives raise or lower the signal;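 also: background control marker of the multiplexed CIS panel rather than a real target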
Summary of the method: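 HepG2 cells transiently transfected with multiplexed cis-regulated reporter units, dosed 24 h. Reporter mRNA quantified by RT-PCR, 6-FAM labelling, HpaI digestion and capillary electrophoresis; bidirectional fit vs DMSO.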

[5] = ATG_M_06_CIS: Attagene CIS-FACTORIAL HepG2 Assay for M06 Transcription Factor (Internal Marker) (AID 2282950); details: HepG2 Attagene CIS-FACTORIAL M06 internal marker reporter; actives raise or lower the signal
Summary of the method: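 HepG2 cells transiently transfected with cis-regulated multiple reporter transcription units were exposed to chemical for 24 h; reporter mRNA was quantified by RT-PCR, 6-FAM primer labelling, HpaI digestion and capillary electrophoresis, fitted bidirectionally against DMSO.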

[6] = target: Hypoxia-inducible factor 1-alpha (Homo sapiens) (UniProt Q16665); test: ATG_HIF1a_CIS: Attagene CIS-FACTORIAL HepG2 Assay for human Hypoxia Inducible Factor 1 (HIF1A) (AID 2282951); details: HepG2 Attagene cis-factorial HIF1a reporter transcription; actives raise or lower the signal
Hypoxia-inducible factor 1-alpha (Homo sapiens), sequence (Q16665 whole entry, looked up): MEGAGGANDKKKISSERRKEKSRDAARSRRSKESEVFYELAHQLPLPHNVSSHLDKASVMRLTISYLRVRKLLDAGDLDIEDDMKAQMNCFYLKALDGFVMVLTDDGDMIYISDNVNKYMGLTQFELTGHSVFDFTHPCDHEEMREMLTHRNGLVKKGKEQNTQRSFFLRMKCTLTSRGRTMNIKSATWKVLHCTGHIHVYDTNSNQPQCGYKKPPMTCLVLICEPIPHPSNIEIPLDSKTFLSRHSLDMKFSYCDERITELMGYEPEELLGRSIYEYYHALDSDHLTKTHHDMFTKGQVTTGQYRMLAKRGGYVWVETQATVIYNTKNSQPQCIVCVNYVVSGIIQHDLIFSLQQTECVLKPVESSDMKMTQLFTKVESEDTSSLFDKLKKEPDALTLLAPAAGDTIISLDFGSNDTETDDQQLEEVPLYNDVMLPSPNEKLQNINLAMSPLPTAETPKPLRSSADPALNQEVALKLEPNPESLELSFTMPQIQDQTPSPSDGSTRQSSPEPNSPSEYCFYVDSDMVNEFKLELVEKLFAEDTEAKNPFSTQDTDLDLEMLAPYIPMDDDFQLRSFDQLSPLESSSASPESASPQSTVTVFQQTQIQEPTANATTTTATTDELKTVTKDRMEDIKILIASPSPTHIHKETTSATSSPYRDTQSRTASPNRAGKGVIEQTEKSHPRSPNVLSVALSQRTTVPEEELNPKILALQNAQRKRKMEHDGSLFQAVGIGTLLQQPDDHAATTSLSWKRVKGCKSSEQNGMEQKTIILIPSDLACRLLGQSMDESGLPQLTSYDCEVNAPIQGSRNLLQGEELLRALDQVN
Summary of the method: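 Fluorescence intensity of capillary-separated, 6-FAM-labelled reporter amplicons gives mRNA induction in HepG2 cells carrying transfected cis-promoter reporter units; cells exposed 24 h, responses fitted up or down from DMSO.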

[7] = target: Hepatocyte nuclear factor 6 (Homo sapiens) (UniProt Q9UBC0); test: ATG_HNF6_CIS: Attagene CIS-FACTORIAL HepG2 Assay for human Hepatocyte Nuclear Factor 6 (HNF6) (AID 2282952); details: HepG2 Attagene cis-factorial HNF6 reporter transcription; actives raise or lower the signal
Hepatocyte nuclear factor 6 (Homo sapiens), sequence (Q9UBC0 whole entry, looked up, the tested form may be a part): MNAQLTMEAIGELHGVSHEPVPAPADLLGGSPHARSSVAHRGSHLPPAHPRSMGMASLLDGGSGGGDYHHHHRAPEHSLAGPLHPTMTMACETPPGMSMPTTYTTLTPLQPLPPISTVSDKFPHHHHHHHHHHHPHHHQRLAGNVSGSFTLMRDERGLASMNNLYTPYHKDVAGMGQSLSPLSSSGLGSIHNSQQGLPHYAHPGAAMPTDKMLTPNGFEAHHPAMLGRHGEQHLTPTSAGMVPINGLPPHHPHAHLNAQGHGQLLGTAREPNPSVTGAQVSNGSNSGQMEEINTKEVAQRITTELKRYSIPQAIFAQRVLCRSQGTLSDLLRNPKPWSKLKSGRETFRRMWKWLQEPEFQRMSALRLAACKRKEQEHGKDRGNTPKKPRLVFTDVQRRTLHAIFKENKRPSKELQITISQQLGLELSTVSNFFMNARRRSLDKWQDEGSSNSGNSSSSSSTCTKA
Summary of the method: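 HepG2 cells transiently transfected with cis-element-driven multiplexed reporter units measuring endogenous transcription factor activity. After 24 h exposure, reporter mRNA quantified by RT-PCR, FAM-labelled fragments and capillary electrophoresis; bidirectional fitting versus DMSO.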

[8] = target: Heat shock factor protein 1 (Homo sapiens) (UniProt Q00613); test: ATG_HSE_CIS: Attagene CIS-FACTORIAL HepG2 Assay for human Heat Shock Transcription Factor 1 (HSE) (AID 2282953); details: HepG2 HSE cis-reporter, Attagene RNA transcription; actives raise or lower the signal
Heat shock factor protein 1 (Homo sapiens), sequence (Q00613 whole entry, looked up): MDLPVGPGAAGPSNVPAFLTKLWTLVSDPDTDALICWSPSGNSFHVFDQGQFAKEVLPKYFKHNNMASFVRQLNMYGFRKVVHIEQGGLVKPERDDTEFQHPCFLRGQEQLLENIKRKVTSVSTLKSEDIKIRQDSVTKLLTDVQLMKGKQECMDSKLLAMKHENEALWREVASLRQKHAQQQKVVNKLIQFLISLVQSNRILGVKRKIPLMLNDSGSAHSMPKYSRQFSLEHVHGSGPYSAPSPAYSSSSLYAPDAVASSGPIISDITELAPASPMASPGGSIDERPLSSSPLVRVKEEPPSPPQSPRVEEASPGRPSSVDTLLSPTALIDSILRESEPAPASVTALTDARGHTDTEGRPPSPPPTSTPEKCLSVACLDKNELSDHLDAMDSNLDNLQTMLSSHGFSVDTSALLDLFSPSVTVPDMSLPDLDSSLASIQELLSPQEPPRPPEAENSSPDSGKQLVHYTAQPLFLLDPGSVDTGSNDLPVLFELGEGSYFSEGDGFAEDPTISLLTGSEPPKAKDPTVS
Summary of the method: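 HepG2 cells transiently transfected with multiple reporter transcription units under cis-regulatory promoter control, measuring endogenous transcription factor activity. After 24 h chemical exposure, reporter mRNA quantified by RT-PCR, fluorescent labelling, HpaI digestion and capillary electrophoresis; bidirectional fit versus DMSO.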

[9] = ATG_MRE_CIS: Attagene CIS-FACTORIAL HepG2 Assay for human Metal Responsive Element (MRE) (AID 2282954); details: HepG2 MRE cis-reporter transcription, Attagene multiplex; actives raise or lower the signal
Summary of the method: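 HepG2 cells transiently transfected with cis-element-driven reporter units; mRNA measured 24 h after dosing. Reporter transcripts quantified by RT-PCR, FAM labelling, HpaI digestion and capillary electrophoresis; bidirectional fit versus DMSO.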

[10] = target: Bile acid receptor (Homo sapiens) (UniProt Q96RI1); test: ATG_IR1_CIS: Attagene CIS-FACTORIAL HepG2 Assay for human Nuclear Receptor Subfamily 1 Group H Member 4 (NR1H4), IR1 submotif (AID 2282946); details: IR1 reporter transcription, actives raise or lower the signal
Bile acid receptor (Homo sapiens), sequence (Q96RI1 whole entry, looked up): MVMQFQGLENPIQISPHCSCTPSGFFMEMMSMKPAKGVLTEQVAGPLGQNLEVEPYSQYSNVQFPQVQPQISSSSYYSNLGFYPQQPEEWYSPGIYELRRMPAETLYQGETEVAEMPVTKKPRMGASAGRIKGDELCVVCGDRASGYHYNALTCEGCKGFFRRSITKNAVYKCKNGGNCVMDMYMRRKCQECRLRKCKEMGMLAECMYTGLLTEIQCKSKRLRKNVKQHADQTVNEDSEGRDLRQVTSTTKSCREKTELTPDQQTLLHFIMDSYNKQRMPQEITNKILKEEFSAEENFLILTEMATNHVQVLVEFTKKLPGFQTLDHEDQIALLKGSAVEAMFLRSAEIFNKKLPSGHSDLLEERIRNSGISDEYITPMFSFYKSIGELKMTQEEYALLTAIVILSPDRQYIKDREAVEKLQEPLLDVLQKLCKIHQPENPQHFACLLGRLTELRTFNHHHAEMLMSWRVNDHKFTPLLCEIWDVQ
Summary of the method: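 HepG2 cells transiently transfected with multiple cis-promoter-driven reporter units to measure endogenous transcription factor activity; 24 h exposure. Reporter mRNA read by RT-PCR, FAM labelling, HpaI digestion and capillary electrophoresis. Bidirectional fit versus DMSO.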

Measured: AC50

CCc1ccc(C)nc1
not listed: [9] | [10]
inactive: all other assays above

N#Cc1ccccc1O
not listed: [10]
inactive: all other assays above

NC(O)(C(F)(F)F)C(F)(F)F
inactive: all assays above

CCCCCCCCn1sc(Cl)c(Cl)c1=O
active: [1] 11.1 µM | [2] 18.6 µM | [4] 15.9 µM | [6] 16.3 µM | [8] 11.1 µM
inactive: [3] | [5] | [7] | [9]

CCC(C)CO (configuration not stated)
not listed: [10]
inactive: all other assays above

CCCCC(CC)COC(=O)c1ccc(N(C)C)cc1 (configuration not stated)
inactive: all assays above

CCC(=O)OC(C)c1ccccc1 (configuration not stated)
inactive: all assays above

O=c1[nH]cccc1O
not listed: [9] | [10]
inactive: all other assays above

N#CCCOCCC#N
inactive: all assays above

O=C1C=CC(=O)N1c1ccc(Cc2ccc(N3C(=O)C=CC3=O)cc2)cc1
active: [6] 46.9 µM | [7] 50.7 µM | [8] 55.2 µM
not listed: [1] | [9]
inactive: all other assays above

CCCCCCCCCCCCCC[P+](CCCC)(CCCC)CCCC
active: [8] 0.82 µM | [9] 0.871 µM
inactive: all other assays above

Cc1cccc(C)n1
not listed: [1] | [9]
inactive: all other assays above

OCC(O)CC(F)(F)C(F)(F)C(F)(F)C(F)(F)C(F)(F)C(F)(F)C(F)(F)C(F)(F)F (configuration not stated)
not listed: [10]
inactive: all other assays above

CCCCCCCC/C=C\CCCCCCCC(=O)N(C)CC(=O)O
not listed: [10]
inactive: all other assays above

O=C1c2ccccc2C(=O)c2c(Cl)cccc21
not listed: [9] | [10]
inactive: all other assays above

CCOCOCC
not listed: [10]
inactive: all other assays above

COCCOCCC[Si](C)(O[Si](C)(C)C)O[Si](C)(C)C
active: [10] 51 µM | [2] 8.99 µM | [8] 20.3 µM
inactive: all other assays above

CC(C)CCCC(C)CCO (configuration not stated)
not listed: [10]
inactive: all other assays above

O=S(=O)(OCC(F)(F)F)C(F)(F)C(F)(F)C(F)(F)C(F)(F)F
active: [3] 63.2 µM
inactive: all other assays above

COC(=O)c1ccc(C=O)cc1
not listed: [9] | [10]
inactive: all other assays above

FC(F)(F)C(F)(F)C(F)(F)CC1CO1 (configuration not stated)
not listed: [10]
inactive: all other assays above

C#CC(O)CCC (configuration not stated)
not listed: [9] | [10]
inactive: all other assays above

CCC(Cc1c(I)cc(I)c(N)c1I)C(=O)O (configuration not stated)
active: [3] 88.5 µM
not listed: [10]
inactive: all other assays above

CCc1cccc(C)c1N(C(=O)C(=O)O)C(C)COC (configuration not stated)
not listed: [10]
inactive: all other assays above

CCN(CC)c1ccc(C=O)cc1
not listed: [9] | [10]
inactive: all other assays above

O=C(Cl)C(F)(F)C(F)(F)C(F)(F)C(F)(F)C(F)(F)C(F)(F)F
not listed: [9] | [10]
inactive: all other assays above
